The record followed here is PMC7862700, “An all-to-all approach to the identification of sequence-specific readers for epigenetic DNA modifications on cytosine”.

What all share (test): DAPPL (digital affinity profiling via proximity ligation, sequencing); 10 mM Tris-HCl pH 7.5, 50 mM NaCl, 1 mM DTT, 4% glycerol, room temperature, 30 min; GST-TFs on glutathione beads, 16-mer random dsDNA library, 0.1% formaldehyde crosslink after washing; high values mean tight binding
The target in one test is T1, FLI1 (Homo sapiens, UniProt Q01543 1-452).
T1 sequence: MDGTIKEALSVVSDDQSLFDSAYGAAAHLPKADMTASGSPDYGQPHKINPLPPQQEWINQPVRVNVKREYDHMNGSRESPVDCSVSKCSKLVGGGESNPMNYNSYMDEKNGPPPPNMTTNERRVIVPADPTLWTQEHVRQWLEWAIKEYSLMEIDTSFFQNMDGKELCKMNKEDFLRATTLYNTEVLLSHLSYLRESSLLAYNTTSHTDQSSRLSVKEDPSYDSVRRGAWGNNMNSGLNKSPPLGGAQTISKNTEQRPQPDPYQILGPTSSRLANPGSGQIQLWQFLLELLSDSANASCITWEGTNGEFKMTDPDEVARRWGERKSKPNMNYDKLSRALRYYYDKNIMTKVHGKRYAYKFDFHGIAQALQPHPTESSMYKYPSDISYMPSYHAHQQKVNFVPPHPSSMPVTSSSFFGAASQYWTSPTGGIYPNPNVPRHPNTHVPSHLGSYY
Particulars: protein: recombinant; tags: N-terminal GST; dsDNA, one strand shown. A digest of the protocol:
(§1)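 Sequencing on an Illumina NextSeq500 followed washing, crosslinking with 0.1% formaldehyde, proximity ligation (BsaI/T4 ligase, 1 h, 37 °C) and PCR amplification of pools that had been incubated for 30 min at room temperature with 200 nmole of a random double-stranded 16-mer DNA library in Tris/NaCl/DTT/glycerol buffer. Each pool held DNA-barcoded human transcription factors, expressed in yeast as GST fusions and captured on glutathione beads, plus a tag-only sample. Binding signal is a hexamer's read frequency for a factor divided by its frequency in the tag-only sample.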

The next test has as its target T2, ELK1 (Homo sapiens, UniProt P19419 1-428).
T2 sequence: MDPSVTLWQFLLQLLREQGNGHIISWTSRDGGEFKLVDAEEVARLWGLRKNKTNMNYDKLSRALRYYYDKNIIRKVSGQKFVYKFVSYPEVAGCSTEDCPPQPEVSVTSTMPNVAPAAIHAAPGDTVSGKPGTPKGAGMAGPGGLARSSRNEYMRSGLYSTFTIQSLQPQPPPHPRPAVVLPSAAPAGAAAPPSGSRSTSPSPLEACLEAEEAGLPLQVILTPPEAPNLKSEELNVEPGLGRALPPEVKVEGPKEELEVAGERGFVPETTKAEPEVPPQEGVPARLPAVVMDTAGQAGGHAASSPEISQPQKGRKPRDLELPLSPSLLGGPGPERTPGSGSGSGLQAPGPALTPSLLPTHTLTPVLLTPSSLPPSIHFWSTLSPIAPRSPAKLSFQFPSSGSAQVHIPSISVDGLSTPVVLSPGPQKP
Particulars: protein: recombinant; tags: N-terminal GST; dsDNA, one strand shown. A digest of the protocol:
as §1

The target in another test is T3, GABPA (Homo sapiens, UniProt Q06546 1-454).
T3 sequence: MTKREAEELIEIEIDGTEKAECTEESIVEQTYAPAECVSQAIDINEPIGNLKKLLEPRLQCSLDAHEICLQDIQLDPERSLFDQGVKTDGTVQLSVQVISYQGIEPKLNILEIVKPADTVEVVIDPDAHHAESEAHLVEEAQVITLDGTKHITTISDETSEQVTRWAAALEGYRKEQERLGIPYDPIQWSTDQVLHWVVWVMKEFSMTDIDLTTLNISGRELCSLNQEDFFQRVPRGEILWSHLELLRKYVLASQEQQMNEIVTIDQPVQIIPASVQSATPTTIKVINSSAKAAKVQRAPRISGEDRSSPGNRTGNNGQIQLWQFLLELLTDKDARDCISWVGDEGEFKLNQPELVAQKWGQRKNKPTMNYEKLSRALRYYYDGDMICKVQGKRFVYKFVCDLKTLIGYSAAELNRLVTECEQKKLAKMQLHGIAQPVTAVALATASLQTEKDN
Particulars: protein: recombinant; tags: N-terminal GST; dsDNA, one strand shown. A digest of the protocol:
as §1

The next test addresses T4, ERG (Homo sapiens, UniProt P11308 1-479).
T4 sequence: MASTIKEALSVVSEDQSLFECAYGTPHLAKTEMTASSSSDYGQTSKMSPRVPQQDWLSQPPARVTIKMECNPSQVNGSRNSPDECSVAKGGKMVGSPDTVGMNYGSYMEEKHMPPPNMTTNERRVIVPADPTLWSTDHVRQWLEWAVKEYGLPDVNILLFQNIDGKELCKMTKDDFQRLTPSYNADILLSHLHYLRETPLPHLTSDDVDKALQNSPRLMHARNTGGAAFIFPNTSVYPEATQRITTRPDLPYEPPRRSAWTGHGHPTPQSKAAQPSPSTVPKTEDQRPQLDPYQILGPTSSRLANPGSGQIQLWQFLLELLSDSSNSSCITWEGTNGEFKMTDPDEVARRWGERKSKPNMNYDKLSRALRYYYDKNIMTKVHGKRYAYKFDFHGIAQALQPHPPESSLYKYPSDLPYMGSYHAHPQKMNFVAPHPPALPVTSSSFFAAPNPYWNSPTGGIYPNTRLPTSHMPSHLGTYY
Particulars: protein: recombinant; tags: N-terminal GST; dsDNA, one strand shown. A digest of the protocol:
as §1

In the next test the target is ELF1 (Homo sapiens, UniProt P32519 1-619). Particulars: protein: recombinant; tags: N-terminal GST; dsDNA, one strand shown. A digest of the protocol:
as §1

For another test, the target named is T5, EHF (Homo sapiens, UniProt Q9NZC4 1-300).
T5 sequence: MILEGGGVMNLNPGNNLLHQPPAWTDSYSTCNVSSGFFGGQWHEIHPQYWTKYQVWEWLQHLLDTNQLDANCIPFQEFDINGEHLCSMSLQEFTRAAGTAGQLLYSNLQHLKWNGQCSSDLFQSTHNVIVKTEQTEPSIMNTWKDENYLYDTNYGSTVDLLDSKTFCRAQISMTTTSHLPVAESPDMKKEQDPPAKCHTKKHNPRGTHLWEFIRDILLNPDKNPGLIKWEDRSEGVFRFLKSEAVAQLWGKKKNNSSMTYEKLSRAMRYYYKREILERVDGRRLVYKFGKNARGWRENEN
Particulars: protein: recombinant; tags: N-terminal GST; dsDNA, one strand shown. A digest of the protocol: as §1

Another test deals with SPI1 (Homo sapiens, UniProt P17947 1-270). Particulars: protein: recombinant; tags: N-terminal GST; dsDNA, one strand shown. A digest of the protocol: as §1
The next test concerns the target SPIB (Homo sapiens, UniProt Q01892 1-262). Particulars: protein: recombinant; tags: N-terminal GST; dsDNA, one strand shown. A digest of the protocol:
as §1

In another test the target is T6, ELK3 (Homo sapiens, UniProt P41970 1-407).
T6 sequence: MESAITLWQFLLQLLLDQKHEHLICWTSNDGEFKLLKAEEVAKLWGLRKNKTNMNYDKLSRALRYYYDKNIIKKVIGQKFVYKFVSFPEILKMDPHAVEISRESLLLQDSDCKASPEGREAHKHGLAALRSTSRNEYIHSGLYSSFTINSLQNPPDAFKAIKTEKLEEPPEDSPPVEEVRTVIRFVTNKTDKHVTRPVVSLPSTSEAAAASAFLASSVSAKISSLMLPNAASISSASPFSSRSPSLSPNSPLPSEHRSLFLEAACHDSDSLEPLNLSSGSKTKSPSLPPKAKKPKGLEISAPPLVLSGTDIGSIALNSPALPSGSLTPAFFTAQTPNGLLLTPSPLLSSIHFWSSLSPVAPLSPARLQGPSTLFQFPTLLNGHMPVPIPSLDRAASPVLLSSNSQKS
Particulars: protein: recombinant; tags: N-terminal GST; dsDNA, one strand shown. A digest of the protocol: as §1

The next test concerns the target T7, FEV (Homo sapiens, UniProt Q99581 1-238).
T7 sequence: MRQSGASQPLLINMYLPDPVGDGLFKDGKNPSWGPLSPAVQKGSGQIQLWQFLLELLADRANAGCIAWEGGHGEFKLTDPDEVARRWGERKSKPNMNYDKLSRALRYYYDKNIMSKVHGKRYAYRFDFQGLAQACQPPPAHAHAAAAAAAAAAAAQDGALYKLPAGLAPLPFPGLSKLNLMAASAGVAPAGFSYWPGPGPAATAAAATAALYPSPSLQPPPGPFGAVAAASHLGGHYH
Particulars: protein: recombinant; tags: N-terminal GST; dsDNA, one strand shown. A digest of the protocol:
as §1

A further test concerns the target ETV5 (Homo sapiens, UniProt P41161 1-510). Particulars: protein: recombinant; tags: N-terminal GST; dsDNA, one strand shown. A digest of the protocol: as §1
A further test deals with HSF1 (Homo sapiens, UniProt Q00613 1-529). Particulars: protein: recombinant; tags: N-terminal GST; chain copies: 3; dsDNA, one strand shown. A digest of the protocol:
as §1

The next test addresses T8, SPIC (Homo sapiens, UniProt Q8N5J4 1-248).
T8 sequence: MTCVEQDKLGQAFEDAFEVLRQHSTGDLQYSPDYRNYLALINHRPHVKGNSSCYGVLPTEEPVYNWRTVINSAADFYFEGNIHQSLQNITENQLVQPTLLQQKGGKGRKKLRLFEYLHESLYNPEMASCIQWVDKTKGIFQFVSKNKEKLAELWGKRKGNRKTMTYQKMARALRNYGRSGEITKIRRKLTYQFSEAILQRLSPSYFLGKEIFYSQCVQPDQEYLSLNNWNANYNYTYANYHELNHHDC
Particulars: protein: recombinant; tags: N-terminal GST; dsDNA, one strand shown. A digest of the protocol:
as §1

Another test addresses ELF4 (Homo sapiens, UniProt Q99607 1-663). Particulars: protein: recombinant; tags: N-terminal GST; dsDNA, one strand shown. A digest of the protocol:
as §1

In a further test the target is T9, ELK4 (Homo sapiens, UniProt P28324-2 1-405).
T9 sequence: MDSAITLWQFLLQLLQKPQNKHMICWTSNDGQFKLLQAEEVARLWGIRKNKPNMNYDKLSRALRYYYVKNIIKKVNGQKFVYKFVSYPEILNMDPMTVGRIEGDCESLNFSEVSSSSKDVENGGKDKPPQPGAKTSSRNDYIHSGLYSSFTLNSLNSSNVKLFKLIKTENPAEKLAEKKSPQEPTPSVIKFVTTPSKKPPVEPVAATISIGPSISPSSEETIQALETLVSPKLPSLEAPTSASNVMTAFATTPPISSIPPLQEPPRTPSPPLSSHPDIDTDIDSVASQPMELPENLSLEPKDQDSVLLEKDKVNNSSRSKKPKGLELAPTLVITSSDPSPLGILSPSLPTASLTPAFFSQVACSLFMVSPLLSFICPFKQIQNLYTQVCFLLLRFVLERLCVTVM
Particulars: protein: recombinant; tags: N-terminal GST; dsDNA, one strand shown. A digest of the protocol:
as §1

In the next test the target is T10, ETV2 (Homo sapiens, UniProt O00321 1-342).
T10 sequence: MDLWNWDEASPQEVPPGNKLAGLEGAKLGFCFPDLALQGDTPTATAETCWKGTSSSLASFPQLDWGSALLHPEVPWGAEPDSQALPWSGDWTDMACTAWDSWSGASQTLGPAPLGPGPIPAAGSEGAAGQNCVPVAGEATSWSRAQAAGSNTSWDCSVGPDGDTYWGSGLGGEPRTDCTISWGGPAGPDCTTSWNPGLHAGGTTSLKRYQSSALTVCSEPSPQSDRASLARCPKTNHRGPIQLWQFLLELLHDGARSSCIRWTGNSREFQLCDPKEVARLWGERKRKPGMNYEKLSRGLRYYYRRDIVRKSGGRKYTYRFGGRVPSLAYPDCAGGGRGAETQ
Particulars: protein: recombinant; tags: N-terminal GST; dsDNA, one strand shown. A digest of the protocol:
as §1

The next test deals with T11, ELF3 (Homo sapiens, UniProt P78545 1-371).
T11 sequence: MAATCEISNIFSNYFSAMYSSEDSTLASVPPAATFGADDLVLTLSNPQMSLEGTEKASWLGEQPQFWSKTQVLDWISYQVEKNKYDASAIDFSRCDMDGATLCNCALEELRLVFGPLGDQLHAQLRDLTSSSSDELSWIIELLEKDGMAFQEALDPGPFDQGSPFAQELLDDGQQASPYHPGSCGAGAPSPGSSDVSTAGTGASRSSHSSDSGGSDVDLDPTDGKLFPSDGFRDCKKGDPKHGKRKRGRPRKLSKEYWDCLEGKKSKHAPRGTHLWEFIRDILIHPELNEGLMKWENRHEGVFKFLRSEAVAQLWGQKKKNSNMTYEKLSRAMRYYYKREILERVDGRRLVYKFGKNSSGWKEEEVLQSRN
Particulars: protein: recombinant; tags: N-terminal GST; dsDNA, one strand shown. A digest of the protocol: as §1

The target in a further test is ETV1 (Homo sapiens, UniProt P50549 1-477). Particulars: protein: recombinant; tags: N-terminal GST; dsDNA, one strand shown. A digest of the protocol: as §1
ETV1, sequence (P50549 whole entry): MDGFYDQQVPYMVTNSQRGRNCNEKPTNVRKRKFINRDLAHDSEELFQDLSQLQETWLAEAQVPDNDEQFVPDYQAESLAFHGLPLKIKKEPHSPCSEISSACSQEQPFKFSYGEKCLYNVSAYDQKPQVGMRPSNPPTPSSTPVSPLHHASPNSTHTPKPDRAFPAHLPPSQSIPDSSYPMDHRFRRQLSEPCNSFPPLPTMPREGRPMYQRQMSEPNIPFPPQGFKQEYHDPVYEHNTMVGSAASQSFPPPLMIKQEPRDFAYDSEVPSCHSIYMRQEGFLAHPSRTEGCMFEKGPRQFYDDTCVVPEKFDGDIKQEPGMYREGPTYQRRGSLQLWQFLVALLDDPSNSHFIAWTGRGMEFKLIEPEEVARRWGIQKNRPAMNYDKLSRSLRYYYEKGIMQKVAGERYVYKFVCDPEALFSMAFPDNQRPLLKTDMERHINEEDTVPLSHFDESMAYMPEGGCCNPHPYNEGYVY

ETV5, sequence (P41161 whole entry): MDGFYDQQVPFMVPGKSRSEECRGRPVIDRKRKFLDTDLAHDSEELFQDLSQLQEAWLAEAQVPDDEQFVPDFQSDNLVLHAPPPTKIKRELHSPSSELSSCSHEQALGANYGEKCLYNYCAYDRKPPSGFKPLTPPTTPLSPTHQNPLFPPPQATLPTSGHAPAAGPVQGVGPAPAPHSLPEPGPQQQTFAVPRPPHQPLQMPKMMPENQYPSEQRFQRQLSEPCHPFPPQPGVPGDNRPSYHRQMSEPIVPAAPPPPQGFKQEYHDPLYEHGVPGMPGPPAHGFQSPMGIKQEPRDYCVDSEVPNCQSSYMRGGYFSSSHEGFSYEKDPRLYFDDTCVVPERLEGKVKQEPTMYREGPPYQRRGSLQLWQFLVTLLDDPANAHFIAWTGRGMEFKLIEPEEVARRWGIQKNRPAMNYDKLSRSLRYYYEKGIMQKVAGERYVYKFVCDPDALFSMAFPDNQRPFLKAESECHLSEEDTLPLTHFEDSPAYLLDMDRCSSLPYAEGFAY
ELF1, sequence (P32519 whole entry): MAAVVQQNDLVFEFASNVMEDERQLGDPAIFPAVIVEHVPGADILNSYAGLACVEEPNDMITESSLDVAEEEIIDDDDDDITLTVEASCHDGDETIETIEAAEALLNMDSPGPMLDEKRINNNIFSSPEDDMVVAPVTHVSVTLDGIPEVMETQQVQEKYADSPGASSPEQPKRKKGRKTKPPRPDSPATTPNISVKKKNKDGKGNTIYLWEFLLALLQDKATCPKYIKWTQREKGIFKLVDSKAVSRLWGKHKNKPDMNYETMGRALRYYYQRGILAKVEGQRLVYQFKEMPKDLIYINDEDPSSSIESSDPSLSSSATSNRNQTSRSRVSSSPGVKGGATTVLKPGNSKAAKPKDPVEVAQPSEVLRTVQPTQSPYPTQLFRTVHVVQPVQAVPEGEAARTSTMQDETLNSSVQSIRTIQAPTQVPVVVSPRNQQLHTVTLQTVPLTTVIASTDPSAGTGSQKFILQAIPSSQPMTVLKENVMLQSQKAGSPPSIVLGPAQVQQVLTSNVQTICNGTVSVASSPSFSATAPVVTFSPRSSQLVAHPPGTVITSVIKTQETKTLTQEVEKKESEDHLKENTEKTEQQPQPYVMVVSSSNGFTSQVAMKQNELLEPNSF
SPIB, sequence (Q01892 whole entry): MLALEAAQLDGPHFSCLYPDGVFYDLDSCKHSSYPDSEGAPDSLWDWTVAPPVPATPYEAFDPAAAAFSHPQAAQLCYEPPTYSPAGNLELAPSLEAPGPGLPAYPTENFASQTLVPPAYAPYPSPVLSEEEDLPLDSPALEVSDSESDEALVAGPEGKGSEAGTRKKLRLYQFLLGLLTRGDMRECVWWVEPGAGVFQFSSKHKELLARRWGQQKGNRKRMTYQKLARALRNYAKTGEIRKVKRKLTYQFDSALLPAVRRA
ELF4, sequence (Q99607 whole entry): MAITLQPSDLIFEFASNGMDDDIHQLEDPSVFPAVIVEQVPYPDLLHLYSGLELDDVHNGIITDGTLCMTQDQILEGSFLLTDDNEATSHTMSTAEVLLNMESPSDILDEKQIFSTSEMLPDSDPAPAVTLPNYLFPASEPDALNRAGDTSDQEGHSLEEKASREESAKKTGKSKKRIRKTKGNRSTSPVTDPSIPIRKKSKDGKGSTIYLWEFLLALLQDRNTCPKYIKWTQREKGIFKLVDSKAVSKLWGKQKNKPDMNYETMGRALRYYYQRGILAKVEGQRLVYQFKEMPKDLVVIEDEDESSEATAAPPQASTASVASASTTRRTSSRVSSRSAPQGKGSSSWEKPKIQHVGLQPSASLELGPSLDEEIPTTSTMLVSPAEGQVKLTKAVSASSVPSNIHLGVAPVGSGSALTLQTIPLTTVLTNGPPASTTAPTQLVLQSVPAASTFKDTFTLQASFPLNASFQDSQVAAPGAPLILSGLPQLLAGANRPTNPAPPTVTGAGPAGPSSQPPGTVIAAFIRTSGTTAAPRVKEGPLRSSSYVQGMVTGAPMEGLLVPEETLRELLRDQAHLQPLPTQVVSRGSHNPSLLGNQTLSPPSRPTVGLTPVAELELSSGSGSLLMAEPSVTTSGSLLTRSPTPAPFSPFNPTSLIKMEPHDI
HSF1, sequence (Q00613 whole entry): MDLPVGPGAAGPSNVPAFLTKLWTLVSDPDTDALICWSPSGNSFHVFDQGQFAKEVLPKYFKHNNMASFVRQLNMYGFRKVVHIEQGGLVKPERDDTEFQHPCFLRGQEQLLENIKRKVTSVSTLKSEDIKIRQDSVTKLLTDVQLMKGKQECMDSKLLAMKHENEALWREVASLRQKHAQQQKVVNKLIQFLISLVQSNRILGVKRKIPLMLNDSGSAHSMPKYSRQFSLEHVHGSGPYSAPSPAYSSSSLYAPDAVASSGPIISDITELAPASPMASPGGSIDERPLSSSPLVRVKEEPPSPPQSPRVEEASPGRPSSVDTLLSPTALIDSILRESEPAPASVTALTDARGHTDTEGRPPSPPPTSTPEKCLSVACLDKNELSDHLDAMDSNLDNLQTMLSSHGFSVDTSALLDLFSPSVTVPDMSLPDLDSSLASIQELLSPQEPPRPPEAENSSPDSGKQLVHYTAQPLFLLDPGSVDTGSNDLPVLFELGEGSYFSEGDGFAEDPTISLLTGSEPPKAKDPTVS

CCGTAC: the binding signal with FLI1 was 1.39 fold enrichment (6-mer frequency, TF over GST control); with ELK1, 1.25 fold enrichment (6-mer frequency, TF over GST control); in the test with GABPA, 1.33 fold enrichment (6-mer frequency, TF over GST control); with ERG, 1.3 fold enrichment (6-mer frequency, TF over GST control); with ELF1, 1.45 fold enrichment (6-mer frequency, TF over GST control); with EHF, 1.33 fold enrichment (6-mer frequency, TF over GST control). For the same sequence, the binding signal with SPI1 was 1.22 fold enrichment (6-mer frequency, TF over GST control); in the test with SPIB it was 1.15 fold enrichment (6-mer frequency, TF over GST control); with ELK3, 1.28 fold enrichment (6-mer frequency, TF over GST control); with FEV it was 1.24 fold enrichment (6-mer frequency, TF over GST control); with ETV5, 1.33 fold enrichment (6-mer frequency, TF over GST control); with HSF1 it was 1.06 fold enrichment (6-mer frequency, TF over GST control). For the same sequence, the binding signal with SPIC was 1.18 fold enrichment (6-mer frequency, TF over GST control); in the test with ELF4 it was 1.26 fold enrichment (6-mer frequency, TF over GST control); in the test with ELK4, 1.36 fold enrichment (6-mer frequency, TF over GST control); in the test with ETV2, 1.42 fold enrichment (6-mer frequency, TF over GST control); in the test with ELF3, 1.33 fold enrichment (6-mer frequency, TF over GST control); with ETV1 it was 1.34 fold enrichment (6-mer frequency, TF over GST control).
